These results are taken from PubChem BioAssay (NCI).

Assay in all cases: NCI-60 one-dose screen, 48 h (100 = growth as untreated, 0 = no growth, -100 = all killed)
The subject of test [1] is SK-MEL-2 melanoma. The conditions noted are these: 10 µM unless noted.
In test [2] the test system is EKVX NSCLC. The settings on record: 10 µM unless noted.
Test [3] relates to SN12C renal. The settings on record: 10 µM unless noted.
Test [4] has as its system UO-31 renal. The conditions noted are these: 10 µM unless noted.
Test [5] relates to TK-10 renal. The conditions noted are these: 10 µM unless noted.
For test [6], the system named is CAKI-1 renal. The conditions noted are these: 10 µM.
The test system of test [7] is CCRF-CEM leukemia. The conditions noted are these: 10 µM unless noted.
The subject of test [8] is MOLT-4 leukemia. The settings on record: 10 µM unless noted.
Test [9] relates to SR leukemia. The conditions noted are these: 10 µM unless noted.
Test [10] relates to RPMI-8226 leukemia. The conditions noted are these: 10 µM unless noted.
The subject of test [11] is OVCAR-8 ovarian. The conditions noted are these: 10 µM unless noted.
Test [12] deals with OVCAR-4 ovarian. The settings on record: 10 µM unless noted.
Test [13] concerns SK-OV-3 ovarian. The settings on record: 10 µM unless noted.
For test [14], the system named is IGROV1 ovarian. The conditions noted are these: 10 µM unless noted.
For test [15], the system named is OVCAR-3 ovarian. The conditions noted are these: 10 µM unless noted.
Test [16] deals with HS 578T breast. The conditions noted are these: 10 µM unless noted.
The subject of test [17] is NCI/ADR-RES ovarian. The settings on record: 10 µM unless noted.
In test [18] the test system is A498 renal. The settings on record: 10 µM unless noted.
The test system of test [19] is OVCAR-5 ovarian. The conditions noted are these: 10 µM unless noted.

Compounds without any hit were thinned out: in the full panel of roughly 83,000, 20% have a hit.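 Note: values are percent growth. 100 is the growth of untreated cells, values between 100 and 0 indicate rising inhibition; between -100 and 0 indicates cell death.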 Unmarked numbers belong to inactive results. Calls of active or inactive are those of the source. How the source made its calls: active means growth percent below 10; inactive means the rest.

Consider `COc1cc(NS(C)(=O)=O)ccc1Cc1c2ccccc2nc2ccccc12`, for which the growth is 104% in test [1]; 45.3% in test [2]; -6.92% (active) in test [3]; -5.05% (active) in test [4]; 23.9% in test [5]; -4.78% (active) in test [6]. Besides, the growth in test [7] was 3.42% (active); in [8], 4.35% (active); in test [9], -5.52% (active); in test [10], 22%; in [11], 2.44% (active); in test [12], 38.8%. In addition, the growth was 18% in [13]; 36.5% in [14]; -76.6% (active) in test [15]; 48% in [16]; 62.3% in test [17].
In the case of `COc1cc(/C=C/C(=O)c2ccc(Oc3ncnc4ccccc34)cc2)cc(OC)c1OC`, the growth is 94.6% in test [1]; 87% in test [2]; 68.3% in test [3]; 51.6% in test [4]; 100% in test [5]; 104% in test [18]. Moreover, the growth in test [7] is 36.6%; in test [8], 62.3%; in [9] it was 38.1%; in test [10], 24.3%; in test [11], 74.9%; in test [19], 88.2%. Further, the growth in test [12] is 73.6%; in [13], 83.6%; in [14], 66.5%; in [15], 35.6%; in [16], 97.1%; in test [17], 70.3%.
In the case of `O=C(Nc1cccc([N+](=O)[O-])c1)Nc1cccc([N+](=O)[O-])c1`, the growth in test [1] was 53.9%; in test [2], 50.4%; in test [3] it was 70.3%; in [4], 46.6%; in test [5], 39%; in [18], 33.1%. In addition, the growth in test [7] is 15.5%; in test [8] it was 9.18% (active); in [9], 38.2%; in test [10], 12.4%; in test [11], 63.3%; in test [19], 89.6%. The growth is 39.3% in [12]; 87.6% in test [13]; 63.6% in [14]; 27.6% in test [15]; 94.6% in [16]; 52.1% in test [17].
`Nc1ccc(S(=O)(=O)Nc2ccnn2-c2ccccc2)cc1`: the growth was 115% in [1]; 93.8% in test [2]; 99.7% in [3]; 82.4% in [4]; 117% in test [5]; 92.7% in test [6]. Moreover, the growth in test [18] was 107%; in test [7], 107%; in test [8], 98.1%; in test [9] it was 95.5%; in test [10], 117%; in [11], 93.7%. Also, the growth in test [12] is 109%; in test [13] it was 103%; in [14], 107%; in [15], 111%; in test [16], 103%; in test [17], 103%.
Turning to `Cc1cc(C)c(O)c(C(=O)CC(Br)C(=O)O)c1` (stereo not drawn), the growth is 89.5% in [1]; 99.4% in [2]; 110% in [3]; 77.7% in test [4]; 107% in test [5]; 117% in [18]. Moreover, the growth in test [7] was 65.2%; in [8], 88.5%; in test [9], 78.3%; in test [10], 35.8%; in test [11], 105%; in test [19] it was 106%. The growth in [12] is 106%; in test [13], 103%; in test [14], 106%; in test [15], 108%; in test [16], 107%; in test [17], 103%.
`CC(Cc1cccc(C(F)(F)F)c1)NCCOC(=O)c1ccccc1` (stereo not drawn): the growth in test [1] is 113%; in test [2] it was 84.6%; in [3] it was 99.8%; in [4] it was 85.4%; in test [5], 129%; in [6], 87.4%. Moreover, the growth was 107% in test [18]; 105% in [7]; 96.1% in test [8]; 92.4% in test [9]; 116% in [10]; 110% in [11]. Moreover, the growth is 110% in [12]; 106% in test [13]; 105% in [14]; 115% in test [15]; 101% in test [16]; 92.9% in test [17].
Consider `C[C@@H]1CC2C3C[C@H](F)C4=CC(=O)C=C[C@]4(C)[C@@]3(F)[C@@H](O)C[C@]2(C)[C@@]1(O)C(=O)CO` (stereo partly drawn), for which the growth in test [1] is 94.2%; in test [2], 64.9%; in test [3], 51.6%; in test [4], 71.6%; in test [5], 102%; in test [6] it was 75.8%. In addition, the growth in test [18] was 123%; in [7] it was 40%; in [8], 76.8%; in [9] it was 99%; in [10], 64.8%; in [11], 82.1%. The growth in test [12] was 113%; in test [13], 65.6%; in test [14], 99.8%; in test [15], 113%; in test [16] it was 112%; in test [17] it was 83.1%.
For `CCN(CC)CCNc1ccc([N+](=O)[O-])c2sc3cc(Cl)ccc3c(=O)c12`, the growth in test [1] is 82.1%; in [2], 78.9%; in [3], -19.3% (active); in test [4], -79.5% (active); in [5], 66.9%; in test [18], 73.5%. The growth in test [7] was 12.9%; in [8], 29%; in test [9], 9.3% (active); in test [10] it was 3.51% (active); in test [11] it was 3.32% (active); in [19] it was 38.7%. Besides, the growth was -37.6% (active) in test [12]; 86.3% in [13]; 15.1% in [14]; 71.5% in test [15]; 80.2% in test [16]; 33.9% in test [17].
